SMILES strings stand for the structures. Hit rate of the full screen: of about 5,500 compounds, about 2,000 (36%) were called active. Inconclusive results (about 18%) are left out. Some of the results follow. Values without a mark were called inactive. No stated cut-off is given here; in the data, active means normalized growth mostly below about 0.91 (no sharp cut-off); inconclusive means no clear call, values can overlap the other calls; inactive means mostly above about 0.92.

In PubChem BioAssay AID1159580 (chemical genetic matrix, 2015) one finds normalized growth data, which are given here for 2 compounds.

This test in a line: chemical genetic growth profiling, strain panel (AID 1159580).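 Further: tested at 20 µM; growth read once vehicle control cultures reached saturation at 30 °C; 1 = growth at the plate median or of vehicle wells.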 To be noted: S. cerevisiae deletion strains, growth OD.
Setting [1] is: locus YAL013W, strain DEP1, stronger effect = lower value.
The mark [2] stands for this setting: locus YDR150W, strain NUM1, stronger effect = lower value.
Where [3] appears, read: locus YGR078C, strain PAC10, stronger effect = lower value.
The mark [4] stands for this setting: locus YJR075W, strain HOC1, stronger effect = lower value.
[5] abbreviates: locus YNL153C, strain GIM3, stronger effect = lower value.
Setting [6] is: locus YPL241C, strain CIN2, stronger effect = lower value.

On to `N#Cc1csc([N+](=O)[O-])c1`, for which the normalized growth under setting [1] is 0.944; the normalized growth (locus YBR229C, strain ROT2, stronger effect = lower value) is 0.908 (active); the normalized growth (locus YCL061C, strain MRC1, stronger effect = lower value) is 0.937; the normalized growth (locus YDL101C, strain DUN1, stronger effect = lower value) is 0.817 (active); the normalized growth (locus YDL134C, strain PPH21, stronger effect = lower value) was 0.892 (active); the normalized growth under setting [2] was 0.885. Moreover, the normalized growth (locus YEL061C, strain CIN8, stronger effect = lower value) is 0.797 (active); the normalized growth under setting [3] was 0.86 (active); the normalized growth (locus YHR030C, strain SLT2, stronger effect = lower value) is 0.363 (active); the normalized growth (locus YHR087W, strain rtc3, stronger effect = lower value) is 0.917; the normalized growth (locus YJR043C, strain POL32, stronger effect = lower value) was 0.929; the normalized growth under setting [4] was 0.86 (active). Also, the normalized growth (locus YKL190W, strain CNB1, stronger effect = lower value) was 0.923 (active); the normalized growth (locus YLR039C, strain RIC1, stronger effect = lower value) was 0.687 (active); the normalized growth (locus YLR058C, strain SHM2 (second series), stronger effect = lower value) was 0.951; the normalized growth (locus YLR085C, strain ARP6, stronger effect = lower value) is 0.456 (active); the normalized growth (locus YLR262C, strain YPT6, stronger effect = lower value) was 0.795 (active); the normalized growth (locus YML094W, strain GIM5, stronger effect = lower value) was 0.809 (active). For the same compound, the normalized growth runs as follows: (locus YMR219W, strain ESC1, stronger effect = lower value) 0.941 (active); (locus YNL128W, strain TEP1, stronger effect = lower value) 0.942; under setting [5], 0.901 (active); (locus YNL298W, strain CLA4 (second series), stronger effect = lower value) 0.823 (active); (locus YNL322C, strain KRE1, stronger effect = lower value) 1.01; (locus YNR030W, strain Alg12, stronger effect = lower value) 0.834 (active). Moreover, the normalized growth by setting is: (locus YOL006C, strain TOP1, stronger effect = lower value) 0.369 (active); (locus YPL055C, strain LGE1, stronger effect = lower value) 0.872; under setting [6], 0.744 (active); (locus YPR135W, strain CTF4, stronger effect = lower value) 0.46 (active).

As for `N#Cc1cc2nc(O)c(O)nc2cc1[N+](=O)[O-]`, the normalized growth is 0.985 under setting [1]; 0.989 (locus YAL040C, strain CLN3, stronger effect = lower value); 0.998 (locus YCL061C, strain MRC1 (second series), stronger effect = lower value); 0.993 under setting [2]; 1.01 (locus YDR363W, strain ESC2, stronger effect = lower value); 1.01 (locus YER002W, strain NOP16, stronger effect = lower value). Besides, the normalized growth under setting [3] is 0.979; the normalized growth (locus YGR229C, strain SMI1, stronger effect = lower value) is 1.02; the normalized growth under setting [4] was 1; the normalized growth (locus YMR307W, strain GAS1, stronger effect = lower value) is 0.991; the normalized growth under setting [5] is 0.984; the normalized growth (locus YNL175C, strain NOP13, stronger effect = lower value) was 0.995. The normalized growth (locus YNL197C, strain WHI3, stronger effect = lower value) is 0.997; the normalized growth (locus YNL224C, strain SQS1, stronger effect = lower value) is 0.979; the normalized growth (locus YOR083W, strain WHI5 (second series), stronger effect = lower value) is 0.994; the normalized growth under setting [6] is 1.
